Measured values as given in PubChem BioAssay (NCATS).
Results filed as inconclusive are left out. The source made the active and inactive calls. Unless noted, calls follow the shape of the dose curve; as a rule, active = well fitted curve in the direction sought with a large enough effect; inconclusive = small, poorly fitted or top-dose-only effect, or another doubt; inactive = no such curve, though single readings can be large; an effect the other way counts as inactive or inconclusive.

Columns and labels:
[1] = Cell Viability - BJ (AID 421; calls by dose curve;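 also: potency is read from the fitted curve at half-maximal effect; cells exposed to compound for 40 hours at 37 °C before readout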); conditions: BJ fibroblast viability, qHTS
In short: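 Cytotoxicity in human BJ foreskin fibroblasts is scored as loss of cellular ATP after a 40-hour exposure, measured by luciferase luminescence. Controls are DMSO and 100 uM tamoxifen.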

[2] = Cell Viability - Jurkat (AID 426;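 active = dose-dependent loss of cell ATP signal giving a full or clear fitted curve, ranked by lower potency value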;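 also: potency is read from the fitted curve at half-maximal effect; cells exposed to compound for 40 hours at 37 °C before ATP read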); conditions: qHTS
In short: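 Cells of the human T-cell leukemia line Jurkat (E6-1) are seeded at 5000 per well, treated with compound across a concentration range for 40 hours at 37 °C, then lysed with CellTiter-Glo; luminescence reports ATP.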

[3] = Cell Viability - Hek293 (AID 427;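 active = compounds whose dose-response curve shows a full or clear partial loss of cell viability, called from curve shape rather than a numeric limit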;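 also: potency is read from the fitted curve at half-maximal effect; cells exposed to compound for 40 hours at 37 °C before reading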); conditions: qHTS
In short: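 qHTS, human embryonic kidney (adenovirus-transformed) cells; 40 hr cpd, 37 °C; CellTiter-Glo ATP luminescence. Norm: DMSO = 0, 100 uM tamoxifen = 100% inhibition. Hill-fit AC50.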

[4] = Cell Viability - HepG2 (AID 433; calls by dose curve;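 also: potency is read from the fitted curve at half-maximal effect; potency for ATP loss meaning cytotoxicity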); conditions: qHTS
In short: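 Cytotoxicity is scored as loss of intracellular ATP in HepG2 cells exposed to compounds for 40 h. Concentration-response curves, normalized to DMSO and 100 uM tamoxifen, give AC50 values.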

[5] = Cell Viability - MRC5 (AID 434; calls by dose curve;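 also: potency is read from the fitted curve at half-maximal effect; potency reflects cytotoxicity seen as loss of intracellular ATP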); conditions: MRC5 lung fibroblast viability, qHTS
In short: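 AC50 values come from Hill-equation fits of intracellular ATP loss, measured by CellTiter-Glo luminescence. Normal lung fibroblasts (MRC5) had 40 hr compound treatment at 37 C, normalized between DMSO and 100 uM tamoxifen.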

[6] = Cell Viability - SK-N-SH (AID 435; calls by dose curve;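 also: potency is read from the fitted curve at half-maximal effect; compound exposure lasted 40 h at 37 °C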); conditions: SK-N-SH neuroblastoma cell viability qHTS
In short: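 Cells seeded at 1500 per well and incubated 5 hr at 37 °C. Compound added, then 40 hr at 37 °C. CellTiter-Glo added, 20 min at room temperature, luminescence read.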

[7] = biological target: Mitogen-activated protein kinase 10 (Mus musculus) (UniProt Q61831); assay: JNK3 AlphaScreen Assay (AID 530; active = well fitted curve in either direction with a large enough effect, not every such curve was filed as active;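 also: kinase came from lysate of stimulated human HepG2 cells; signal reports phosphorylation of biotinylated GST-cJun 1-79 at Ser73 with 10 µM ATP; % is scaled to controls: 0 for no effect and ±100 for the full control effect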); conditions: JNK3 lysate, c-Jun phosphorylation; series mostly up to 57.1 µM
In short: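 qHTS titrations with 15 min compound pre-incubation before adding ATP (10 uM final). Read-out: AlphaScreen of Ser73-phosphorylated biotin-GST-cJun using HepG2 lysate JNK3 activated by IL-1β and TNFα.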

[8] = Cell Viability - N2a (AID 540); conditions: N2a mouse neuroblastoma cell viability; activity change, negative = cytotoxicity: at 92.2 µM (top of the series);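 also: cells exposed to compound for 40 h at 37 °C; plate controls were DMSO alone for no effect and tamoxifen control for full effect; nearly all actives have a fitted effect of over 45% in size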
In short: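 Cytotoxicity was scored as loss of cellular ATP in N2a cells, a mouse neuroblastoma line. Compounds are applied in a qHTS concentration series for 40 hr at 37 °C.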

[9] = Cell Viability - HUV-EC-C (AID 542); conditions: HUV-EC-C endothelial cell viability, qHTS; series mostly up to 92.2 µM; also: % is scaled to controls: 0 for no effect and ±100 for the full control effect; nearly all actives have a fitted effect of over 35% in size
In short: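 Cells were seeded at 1000 per well and incubated 5 hr at 37 °C before compound addition. After 40 hr at 37 °C, CellTiter-Glo reagent was added for 20 min and luminescence read. AC50 values came from Hill-equation modelling.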

[10] = Cell Viability - H-4-II-E (AID 543); conditions: H-4-II-E rat hepatoma viability; series mostly up to 92.2 µM; also: % is scaled to controls: 0 for no effect and ±100 for the full control effect; nearly all actives have a fitted effect of over 35% in size
In short: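 Cells seeded at 1500 per well and rested 5 hr; compounds added; 40 hr incubation at 37 °C; CellTiter-Glo added, 20 min at room temperature; luminescence read. Hill-equation fits gave AC50.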

[11] = Cell Viability - SH-SY5Y (AID 544); conditions: SH-SY5Y neuroblastoma cell viability; viability change, negative = cytotoxic: at 92.2 µM (top of the series); also: nearly all actives have a fitted effect of over 55% in size
In short: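 Cells were plated at 1500 per well and allowed 5 hr at 37 °C. Compounds were added across a concentration range and incubated 40 hr at 37 °C. CellTiter-Glo was added for 20 min at room temperature before luminescence reading.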

[12] = Cell Viability - Renal Proximal Tubule (AID 545); conditions: renal proximal tubule cells viability, primary cells of rat origin; series mostly up to 91.7 µM; also: nearly all actives have a fitted effect of over 40% in size
In short: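 Cytotoxicity is scored as a concentration-dependent drop in cellular ATP in primary rat renal proximal tubule cells exposed for 40 hr. AC50 derives from Hill modelling.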

[13] = Cell Viability - Mesenchymal (AID 546); conditions: mesenchymal cells viability, qHTS; series mostly up to 91.7 µM;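 also: cells exposed to compound for 40 hours before reading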
In short: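 CellTiter-Glo luminescence (intracellular ATP, 20 min room temperature) after 40 hr compound exposure at 37 °C of 1000 glomerulus-derived human kidney mesenchymal cells/well; AC50 values obtained by fitting qHTS concentration-response data to the Hill equation.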

[14] = Cellular Toxicity (caspase-3) HepG2 (AID 654); conditions: HepG2 caspase-3 activation, luminescence; series mostly up to 92.2 µM;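 also: cells exposed to compound for 16 hours before reading; 0% = DMSO alone and 100% = caspase signal from 100 µM tamoxifen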
In short: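 Caspase 3/7 activation in HepG2 is measured as rising luminescence after a 16 hr treatment at 37 °C. Values are scaled between DMSO basal and 100 uM tamoxifen, and AC50 is fitted with the Hill equation.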

[15] = Cellular Toxicity (caspase-3) Jurkat (AID 655); conditions: Jurkat caspase-3 activation, luminescence; caspase-3 activation: at 92.2 µM (top of the series), DMSO = 0%, tamoxifen = 100%;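 also: cells exposed to compound for 16 h at 37 °C before reading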
In short: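 Caspase 3/7 activation is scored as increased luminescence in Jurkat cells cultured with compound for 16 hours in complete medium. AC50 values come from Hill fits of qHTS concentration-response data normalized to DMSO and 100 uM tamoxifen controls.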

[16] = Cellular Toxicity (caspase-3) HUV-EC-C (AID 656); conditions: HUV-EC-C cells, caspase-3 activation (apoptosis), vehicle = 0, 100 µM tamoxifen = 100%; series mostly up to 92.2 µM
In short: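 Read-out: luminescence proportional to caspase 3/7 activity, measured 20 min after adding Caspase-Glo 3/7 reagent. Cells (HUV-EC-C) had received compound for 16 hr at 37°C. Increases relative to DMSO and 100 uM tamoxifen gave concentration-response AC50 values.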

[17] = Cellular Toxicity (caspase-3) SHSY5Y (AID 657); conditions: SH-SY5Y caspase-3 activation, DMSO zero, 10 µM staurosporine = 100%; series mostly up to 91.7 µM;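 also: cells exposed to compound for 16 hours at 37 °C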
In short: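 Cells plated and incubated 5 h at 37 °C, dosed over a concentration range, incubated 16 h, then given Caspase-Glo 3/7 reagent for 1 h at room temperature before luminescence reading. Staurosporine (10 uM) defined full stimulation.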

[18] = Cellular Toxicity (caspase-3) BJ (AID 658); conditions: BJ fibroblasts, luminescence, normalized: DMSO 0%, staurosporine 100%; series mostly up to 91.7 µM
In short: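 Caspase-Glo 3/7 luminescence, read 1 hr after reagent at room temperature, in normal BJ fibroblasts exposed 16 hours at 37 °C. AC50 values from Hill-equation concentration-response, scaled between DMSO basal and 10 uM staurosporine as 100%.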

[19] = Cellular Toxicity (caspase-3) MRC-5 (AID 659); conditions: MRC-5 cells, luminescence, normalized: DMSO 0%, 10 µM staurosporine 100%; series mostly up to 91.7 µM
In short: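 Luminescent Caspase-Glo 3/7 read-out (1 h, room temperature) after a 16 h, 37 °C compound exposure of MRC-5 lung fibroblasts at 1500 cells/well. Concentration-response AC50 from Hill equation; 0% DMSO, 100% 10 uM staurosporine.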

Nc1cc([N+](=O)[O-])ccc1C(=O)O
inactive: Potency [1] > 92 µM | Potency [2] > 92 µM | Potency [3] > 92 µM | Potency [4] > 92 µM | Potency [5] > 92 µM | Potency [6] > 92 µM | outcome [7] | activity change, negative = cytotoxicity [8] 7.91% | Potency [9] | Potency [10] | Potency [11] | Potency [12] | Potency [13] | Potency [14] | caspase-3 activation [15] -2.73% | outcome [16] | outcome [17] | outcome [18] | outcome [19]

CCNS(=O)(=O)c1ccc(C)cc1
inactive: Potency [1] > 92 µM | Potency [2] > 92 µM | Potency [3] > 92 µM | Potency [4] > 92 µM | Potency [5] > 92 µM | Potency [6] > 92 µM | outcome [7] | activity change, negative = cytotoxicity [8] -13.9% | Potency [9] | Potency [10] | Potency [11] | Potency [12] | Potency [13] | Potency [14] | caspase-3 activation [15] 2.46% | outcome [16] | outcome [17] | outcome [18] | outcome [19]

Cc1ccc(Cl)cc1N
inactive: Potency [1] > 92 µM | Potency [2] > 92 µM | Potency [3] > 92 µM | Potency [4] > 92 µM | Potency [5] > 92 µM | Potency [6] 47.5 µM | outcome [7] | activity change, negative = cytotoxicity [8] -10.6% | Potency [9] | Potency [10] | Potency [12] | Potency [13] | Potency [14] | caspase-3 activation [15] 4% | outcome [16] | outcome [17] | outcome [18] | outcome [19]

CC(=O)Nc1cccc(N)c1
inactive: Potency [1] > 92 µM | Potency [2] > 92 µM | Potency [3] > 92 µM | Potency [4] > 92 µM | Potency [5] > 92 µM | Potency [6] > 92 µM | outcome [7] | activity change, negative = cytotoxicity [8] 5.61% | Potency [9] | Potency [10] | Potency [11] | Potency [12] | Potency [13] | Potency [14] | caspase-3 activation [15] 1.66% | outcome [16] | outcome [17] | outcome [18] | outcome [19]

Cc1cc([N+](=O)[O-])ccc1N
inactive: Potency [1] > 92 µM | Potency [2] > 92 µM | Potency [3] > 92 µM | Potency [4] > 92 µM | Potency [5] > 92 µM | Potency [6] > 92 µM | outcome [7] | activity change, negative = cytotoxicity [8] -8.91% | Potency [9] | Potency [10] | Potency [11] | Potency [13] | Potency [14] | caspase-3 activation [15] -1.03% | outcome [16] | outcome [17] | outcome [18] | outcome [19]

FC(F)(F)c1ccccc1Cl
inactive: Potency [1] > 92 µM | Potency [2] > 92 µM | Potency [3] > 92 µM | Potency [4] > 92 µM | Potency [5] > 92 µM | Potency [6] > 92 µM | outcome [7] | activity change, negative = cytotoxicity [8] -3.42% | Potency [10] | Potency [11] | Potency [12] | Potency [13] | Potency [14] | caspase-3 activation [15] 2.68% | outcome [16] | outcome [17] | outcome [18]

Nc1cccc(S(=O)(=O)O)c1
inactive: Potency [1] > 92 µM | Potency [2] > 92 µM | Potency [3] > 92 µM | Potency [4] > 92 µM | Potency [5] > 92 µM | Potency [6] > 92 µM | outcome [7] | activity change, negative = cytotoxicity [8] -6.89% | Potency [9] | Potency [10] | Potency [11] | Potency [12] | Potency [13] | Potency [14] | caspase-3 activation [15] -0.29% | outcome [16] | outcome [17] | outcome [18] | outcome [19]
